Measured values: ChEMBL document CHEMBL2218924, “A broad activity screen in support of a chemogenomic map for kinase signalling research and drug discovery” (Biochem J, 2013)

Experiments:
[1] = molecular target: Homeodomain-interacting protein kinase 3 (Homo sapiens) (UniProt Q9H422); conditions: at 10 µM
[2] = molecular target: T1, Serine/threonine-protein kinase haspin (Homo sapiens) (UniProt Q8TF76); conditions: at 1 µM
T1 sequence (whole entry): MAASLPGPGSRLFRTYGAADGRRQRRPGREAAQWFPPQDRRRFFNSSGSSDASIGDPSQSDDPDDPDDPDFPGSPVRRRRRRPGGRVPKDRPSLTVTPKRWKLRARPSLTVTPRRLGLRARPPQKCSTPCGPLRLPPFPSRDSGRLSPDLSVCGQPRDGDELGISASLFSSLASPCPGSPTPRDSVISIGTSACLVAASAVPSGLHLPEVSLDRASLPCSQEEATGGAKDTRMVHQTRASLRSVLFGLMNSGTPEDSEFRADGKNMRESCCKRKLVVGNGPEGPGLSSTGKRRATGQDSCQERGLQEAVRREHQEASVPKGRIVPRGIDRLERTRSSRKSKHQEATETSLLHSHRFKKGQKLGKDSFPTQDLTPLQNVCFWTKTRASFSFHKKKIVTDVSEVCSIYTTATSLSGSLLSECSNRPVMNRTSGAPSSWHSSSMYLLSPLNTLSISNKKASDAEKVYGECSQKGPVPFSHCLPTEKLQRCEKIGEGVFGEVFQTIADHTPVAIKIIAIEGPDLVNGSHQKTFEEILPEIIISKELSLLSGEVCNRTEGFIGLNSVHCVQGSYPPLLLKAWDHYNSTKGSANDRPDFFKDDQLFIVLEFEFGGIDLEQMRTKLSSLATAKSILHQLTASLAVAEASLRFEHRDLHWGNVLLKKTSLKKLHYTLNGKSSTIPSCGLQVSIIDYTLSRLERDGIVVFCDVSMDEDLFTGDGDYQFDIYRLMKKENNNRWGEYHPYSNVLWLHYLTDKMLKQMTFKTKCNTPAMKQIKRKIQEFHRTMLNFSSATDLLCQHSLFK

[3] = molecular target: T1, Serine/threonine-protein kinase haspin (Homo sapiens); conditions: at 10 µM
[4] = molecular target: Tyrosine-protein kinase HCK (Homo sapiens) (UniProt P08631); conditions: at 1 µM
Tyrosine-protein kinase HCK (Homo sapiens), sequence (P08631 2-526 limits assumed): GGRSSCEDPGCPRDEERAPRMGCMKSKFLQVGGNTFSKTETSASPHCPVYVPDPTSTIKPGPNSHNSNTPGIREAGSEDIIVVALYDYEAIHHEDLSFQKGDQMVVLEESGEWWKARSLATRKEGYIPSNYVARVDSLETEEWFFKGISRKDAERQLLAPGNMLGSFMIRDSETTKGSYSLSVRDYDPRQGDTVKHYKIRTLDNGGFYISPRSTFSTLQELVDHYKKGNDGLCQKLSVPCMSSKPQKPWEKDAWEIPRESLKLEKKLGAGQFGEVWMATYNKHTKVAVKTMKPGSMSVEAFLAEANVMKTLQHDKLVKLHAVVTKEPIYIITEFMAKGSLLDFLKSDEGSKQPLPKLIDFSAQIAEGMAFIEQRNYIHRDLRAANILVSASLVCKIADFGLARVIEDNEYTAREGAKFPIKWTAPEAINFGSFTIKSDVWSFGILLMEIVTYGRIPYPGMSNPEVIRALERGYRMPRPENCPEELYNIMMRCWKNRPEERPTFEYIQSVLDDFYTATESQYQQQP

[5] = molecular target: Tyrosine-protein kinase HCK (Homo sapiens) (UniProt P08631); conditions: at 10 µM
[6] = molecular target: Tyrosine-protein kinase HCK (Homo sapiens) (UniProt P08631); conditions: at 1 µM; remark: listed apart in the source
[7] = molecular target: Tyrosine-protein kinase HCK (Homo sapiens) (UniProt P08631); conditions: at 10 µM; remark: listed apart in the source
[8] = molecular target: Insulin-like growth factor 1 receptor (Homo sapiens) (UniProt P08069); conditions: at 1 µM
Insulin-like growth factor 1 receptor (Homo sapiens), sequence (P08069 31-736 limits assumed): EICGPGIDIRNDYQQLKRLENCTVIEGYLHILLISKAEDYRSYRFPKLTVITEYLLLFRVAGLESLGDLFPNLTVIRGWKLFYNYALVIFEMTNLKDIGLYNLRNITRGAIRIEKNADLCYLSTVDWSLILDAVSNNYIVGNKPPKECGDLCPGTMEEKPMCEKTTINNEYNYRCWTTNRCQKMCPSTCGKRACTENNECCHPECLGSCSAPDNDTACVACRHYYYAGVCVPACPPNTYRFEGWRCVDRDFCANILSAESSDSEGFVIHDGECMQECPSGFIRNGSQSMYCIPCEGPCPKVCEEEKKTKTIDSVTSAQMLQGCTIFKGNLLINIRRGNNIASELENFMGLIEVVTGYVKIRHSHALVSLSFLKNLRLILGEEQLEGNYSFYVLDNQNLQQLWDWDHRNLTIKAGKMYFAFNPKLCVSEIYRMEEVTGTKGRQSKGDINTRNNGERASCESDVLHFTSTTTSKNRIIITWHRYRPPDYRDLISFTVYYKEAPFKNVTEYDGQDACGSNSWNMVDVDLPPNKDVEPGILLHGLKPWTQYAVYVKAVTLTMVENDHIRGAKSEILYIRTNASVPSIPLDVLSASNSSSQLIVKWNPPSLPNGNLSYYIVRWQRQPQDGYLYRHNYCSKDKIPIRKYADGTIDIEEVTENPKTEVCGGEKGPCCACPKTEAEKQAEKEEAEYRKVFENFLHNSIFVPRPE
Insulin-like growth factor 1 receptor (Homo sapiens), sequence (P08069 741-1367 limits assumed): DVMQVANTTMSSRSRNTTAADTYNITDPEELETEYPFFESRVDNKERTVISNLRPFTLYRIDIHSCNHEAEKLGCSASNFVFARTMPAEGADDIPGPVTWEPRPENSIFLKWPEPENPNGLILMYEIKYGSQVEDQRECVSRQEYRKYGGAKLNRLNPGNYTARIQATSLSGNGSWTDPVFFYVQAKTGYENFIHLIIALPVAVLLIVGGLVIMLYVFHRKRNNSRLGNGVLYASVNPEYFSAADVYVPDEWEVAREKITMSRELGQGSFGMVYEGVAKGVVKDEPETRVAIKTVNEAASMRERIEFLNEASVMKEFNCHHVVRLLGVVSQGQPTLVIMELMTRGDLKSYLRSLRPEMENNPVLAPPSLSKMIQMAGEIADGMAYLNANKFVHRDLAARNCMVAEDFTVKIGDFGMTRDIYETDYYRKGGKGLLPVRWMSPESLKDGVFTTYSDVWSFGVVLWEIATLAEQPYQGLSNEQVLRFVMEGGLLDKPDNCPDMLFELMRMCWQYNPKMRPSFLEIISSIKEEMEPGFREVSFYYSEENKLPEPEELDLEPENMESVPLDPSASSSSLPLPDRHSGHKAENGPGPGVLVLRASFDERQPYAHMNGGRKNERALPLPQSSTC

[9] = molecular target: Insulin-like growth factor 1 receptor (Homo sapiens) (UniProt P08069); conditions: at 10 µM
[10] = molecular target: T2, Protein kinase C zeta type (Homo sapiens) (UniProt Q05513); conditions: at 10 µM
T2 sequence (whole entry): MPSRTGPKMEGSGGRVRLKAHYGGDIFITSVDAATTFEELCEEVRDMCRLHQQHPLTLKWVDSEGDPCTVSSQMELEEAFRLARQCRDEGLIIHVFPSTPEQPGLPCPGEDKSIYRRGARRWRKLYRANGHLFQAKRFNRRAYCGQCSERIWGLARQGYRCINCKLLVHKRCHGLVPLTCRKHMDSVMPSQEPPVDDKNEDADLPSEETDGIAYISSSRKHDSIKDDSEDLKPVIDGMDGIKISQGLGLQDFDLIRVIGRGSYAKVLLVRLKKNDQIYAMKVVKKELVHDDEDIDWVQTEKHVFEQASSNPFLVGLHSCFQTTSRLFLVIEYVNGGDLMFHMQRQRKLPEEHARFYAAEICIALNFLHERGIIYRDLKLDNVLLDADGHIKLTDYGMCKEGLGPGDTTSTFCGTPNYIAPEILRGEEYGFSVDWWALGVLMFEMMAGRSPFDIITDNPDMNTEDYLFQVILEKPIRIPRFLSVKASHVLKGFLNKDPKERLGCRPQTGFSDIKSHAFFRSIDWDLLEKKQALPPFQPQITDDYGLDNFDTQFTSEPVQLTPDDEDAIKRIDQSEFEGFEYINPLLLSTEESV

[11] = molecular target: Protein kinase C eta type (Homo sapiens) (UniProt P24723); conditions: at 1 µM
Protein kinase C eta type (Homo sapiens), sequence (P24723 whole entry): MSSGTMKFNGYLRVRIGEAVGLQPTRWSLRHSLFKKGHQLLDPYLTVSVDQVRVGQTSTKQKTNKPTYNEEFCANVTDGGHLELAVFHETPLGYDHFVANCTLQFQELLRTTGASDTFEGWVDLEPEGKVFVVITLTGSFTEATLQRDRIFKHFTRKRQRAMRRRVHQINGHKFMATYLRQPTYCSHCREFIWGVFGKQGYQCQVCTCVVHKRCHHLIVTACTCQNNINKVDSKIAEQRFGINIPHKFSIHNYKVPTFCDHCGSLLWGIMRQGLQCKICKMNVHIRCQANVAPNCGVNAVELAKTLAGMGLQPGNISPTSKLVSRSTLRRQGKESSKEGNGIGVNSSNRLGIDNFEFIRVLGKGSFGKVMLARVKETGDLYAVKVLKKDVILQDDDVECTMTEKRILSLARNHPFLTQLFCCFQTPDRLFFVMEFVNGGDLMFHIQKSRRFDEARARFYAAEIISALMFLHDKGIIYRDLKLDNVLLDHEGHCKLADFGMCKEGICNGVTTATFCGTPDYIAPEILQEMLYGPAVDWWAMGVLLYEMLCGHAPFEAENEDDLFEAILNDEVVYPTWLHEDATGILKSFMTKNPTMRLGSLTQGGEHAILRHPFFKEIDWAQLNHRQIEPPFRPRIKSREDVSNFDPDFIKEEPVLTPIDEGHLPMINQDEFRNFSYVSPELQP

[12] = molecular target: Protein kinase C eta type (Homo sapiens) (UniProt P24723); conditions: at 10 µM
[13] = molecular target: Protein kinase C theta type (Homo sapiens) (UniProt Q04759); conditions: at 1 µM
Protein kinase C theta type (Homo sapiens), sequence (Q04759 whole entry, looked up): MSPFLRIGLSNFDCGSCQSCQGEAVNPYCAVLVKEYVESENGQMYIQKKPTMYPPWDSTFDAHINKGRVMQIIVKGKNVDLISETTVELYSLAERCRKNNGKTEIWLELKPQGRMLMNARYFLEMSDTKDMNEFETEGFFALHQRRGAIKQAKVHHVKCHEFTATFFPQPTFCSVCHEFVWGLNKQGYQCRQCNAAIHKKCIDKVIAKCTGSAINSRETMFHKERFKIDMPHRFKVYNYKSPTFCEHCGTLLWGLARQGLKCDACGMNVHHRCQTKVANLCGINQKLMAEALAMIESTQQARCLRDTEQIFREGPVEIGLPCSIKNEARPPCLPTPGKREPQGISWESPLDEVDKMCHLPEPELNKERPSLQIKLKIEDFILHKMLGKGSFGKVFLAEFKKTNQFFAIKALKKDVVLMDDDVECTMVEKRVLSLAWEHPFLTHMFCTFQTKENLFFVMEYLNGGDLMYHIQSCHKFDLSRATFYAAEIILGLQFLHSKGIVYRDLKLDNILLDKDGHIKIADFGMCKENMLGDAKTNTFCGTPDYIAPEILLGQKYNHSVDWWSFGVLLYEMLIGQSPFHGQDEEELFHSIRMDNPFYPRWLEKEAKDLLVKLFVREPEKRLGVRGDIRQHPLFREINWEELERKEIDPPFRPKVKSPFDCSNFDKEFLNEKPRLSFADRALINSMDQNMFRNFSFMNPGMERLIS

[14] = molecular target: Protein kinase C theta type (Homo sapiens) (UniProt Q04759); conditions: at 10 µM
[15] = molecular target: T3, Protein kinase C iota type (Homo sapiens) (UniProt P41743); conditions: at 1 µM
T3 sequence (whole entry): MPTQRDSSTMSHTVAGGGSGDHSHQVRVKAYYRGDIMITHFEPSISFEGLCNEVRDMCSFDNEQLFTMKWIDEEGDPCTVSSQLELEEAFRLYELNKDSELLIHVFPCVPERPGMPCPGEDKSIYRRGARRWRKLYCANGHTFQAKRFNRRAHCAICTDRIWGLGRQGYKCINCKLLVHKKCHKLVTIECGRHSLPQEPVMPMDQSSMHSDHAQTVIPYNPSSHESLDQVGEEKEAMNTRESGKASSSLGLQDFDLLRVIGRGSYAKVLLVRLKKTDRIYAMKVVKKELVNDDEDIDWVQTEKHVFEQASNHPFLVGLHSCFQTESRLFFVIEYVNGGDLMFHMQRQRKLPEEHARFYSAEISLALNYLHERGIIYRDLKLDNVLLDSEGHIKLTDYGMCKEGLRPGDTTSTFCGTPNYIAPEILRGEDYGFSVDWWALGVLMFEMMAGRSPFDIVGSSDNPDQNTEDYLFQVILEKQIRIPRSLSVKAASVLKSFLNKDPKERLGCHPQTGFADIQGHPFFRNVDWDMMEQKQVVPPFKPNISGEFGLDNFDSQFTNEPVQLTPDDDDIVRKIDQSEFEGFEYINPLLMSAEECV

[16] = molecular target: T3, Protein kinase C iota type (Homo sapiens); conditions: at 10 µM
[17] = molecular target: T4, Serine/threonine-protein kinase D1 (Homo sapiens) (UniProt Q15139); conditions: at 1 µM
T4 sequence (whole entry): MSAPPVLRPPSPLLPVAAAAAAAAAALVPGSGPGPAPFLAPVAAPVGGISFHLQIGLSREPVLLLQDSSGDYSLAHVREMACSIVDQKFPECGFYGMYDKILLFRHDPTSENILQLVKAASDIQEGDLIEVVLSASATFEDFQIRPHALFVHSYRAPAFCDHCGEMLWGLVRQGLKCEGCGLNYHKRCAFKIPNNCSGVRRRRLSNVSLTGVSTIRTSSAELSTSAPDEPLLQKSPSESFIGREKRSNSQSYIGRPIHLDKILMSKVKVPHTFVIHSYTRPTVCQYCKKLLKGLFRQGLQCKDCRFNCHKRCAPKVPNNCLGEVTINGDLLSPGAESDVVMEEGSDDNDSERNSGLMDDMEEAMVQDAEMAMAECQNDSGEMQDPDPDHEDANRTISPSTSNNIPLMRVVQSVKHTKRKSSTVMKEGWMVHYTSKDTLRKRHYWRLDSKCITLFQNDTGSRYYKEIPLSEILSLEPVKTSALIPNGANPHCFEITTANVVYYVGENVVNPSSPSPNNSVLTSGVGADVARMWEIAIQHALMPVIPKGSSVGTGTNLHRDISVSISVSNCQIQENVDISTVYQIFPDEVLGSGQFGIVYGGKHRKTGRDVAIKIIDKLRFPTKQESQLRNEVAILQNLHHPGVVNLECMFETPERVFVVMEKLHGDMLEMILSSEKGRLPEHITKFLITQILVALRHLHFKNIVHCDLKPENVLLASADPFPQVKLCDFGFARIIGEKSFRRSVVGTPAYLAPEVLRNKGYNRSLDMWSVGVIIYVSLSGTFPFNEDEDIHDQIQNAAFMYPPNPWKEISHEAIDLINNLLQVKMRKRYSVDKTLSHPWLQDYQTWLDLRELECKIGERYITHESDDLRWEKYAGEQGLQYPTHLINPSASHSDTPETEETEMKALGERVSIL

[18] = molecular target: T4, Serine/threonine-protein kinase D1 (Homo sapiens); conditions: at 10 µM
[19] = molecular target: T5, Serine/threonine-protein kinase D2 (Homo sapiens) (UniProt Q9BZL6); conditions: at 1 µM
T5 sequence (whole entry): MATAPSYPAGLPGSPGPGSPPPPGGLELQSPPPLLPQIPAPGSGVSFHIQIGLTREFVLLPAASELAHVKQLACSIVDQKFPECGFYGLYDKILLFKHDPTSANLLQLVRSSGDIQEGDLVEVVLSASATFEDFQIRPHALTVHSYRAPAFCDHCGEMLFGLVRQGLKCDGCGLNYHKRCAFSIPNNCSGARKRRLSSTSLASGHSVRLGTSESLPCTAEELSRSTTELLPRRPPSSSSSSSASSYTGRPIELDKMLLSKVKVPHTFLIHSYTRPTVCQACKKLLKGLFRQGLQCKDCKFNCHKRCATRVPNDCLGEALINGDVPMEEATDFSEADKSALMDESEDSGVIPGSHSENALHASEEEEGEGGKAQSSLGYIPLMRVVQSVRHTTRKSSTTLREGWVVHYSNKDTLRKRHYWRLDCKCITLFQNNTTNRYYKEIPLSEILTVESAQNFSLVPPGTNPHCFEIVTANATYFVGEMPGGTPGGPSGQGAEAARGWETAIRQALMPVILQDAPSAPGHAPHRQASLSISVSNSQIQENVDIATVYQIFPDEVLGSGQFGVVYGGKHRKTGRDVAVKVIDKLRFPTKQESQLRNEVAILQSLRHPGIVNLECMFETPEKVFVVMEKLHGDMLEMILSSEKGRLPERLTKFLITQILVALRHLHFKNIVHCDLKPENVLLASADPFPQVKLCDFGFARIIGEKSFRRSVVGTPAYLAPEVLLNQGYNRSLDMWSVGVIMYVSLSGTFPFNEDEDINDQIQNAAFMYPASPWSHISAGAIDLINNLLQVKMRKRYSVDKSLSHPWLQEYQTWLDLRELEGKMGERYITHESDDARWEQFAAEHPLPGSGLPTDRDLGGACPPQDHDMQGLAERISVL

[20] = molecular target: T5, Serine/threonine-protein kinase D2 (Homo sapiens); conditions: at 10 µM

Homeodomain-interacting protein kinase 3 (Homo sapiens), sequence (Q9H422 whole entry, looked up): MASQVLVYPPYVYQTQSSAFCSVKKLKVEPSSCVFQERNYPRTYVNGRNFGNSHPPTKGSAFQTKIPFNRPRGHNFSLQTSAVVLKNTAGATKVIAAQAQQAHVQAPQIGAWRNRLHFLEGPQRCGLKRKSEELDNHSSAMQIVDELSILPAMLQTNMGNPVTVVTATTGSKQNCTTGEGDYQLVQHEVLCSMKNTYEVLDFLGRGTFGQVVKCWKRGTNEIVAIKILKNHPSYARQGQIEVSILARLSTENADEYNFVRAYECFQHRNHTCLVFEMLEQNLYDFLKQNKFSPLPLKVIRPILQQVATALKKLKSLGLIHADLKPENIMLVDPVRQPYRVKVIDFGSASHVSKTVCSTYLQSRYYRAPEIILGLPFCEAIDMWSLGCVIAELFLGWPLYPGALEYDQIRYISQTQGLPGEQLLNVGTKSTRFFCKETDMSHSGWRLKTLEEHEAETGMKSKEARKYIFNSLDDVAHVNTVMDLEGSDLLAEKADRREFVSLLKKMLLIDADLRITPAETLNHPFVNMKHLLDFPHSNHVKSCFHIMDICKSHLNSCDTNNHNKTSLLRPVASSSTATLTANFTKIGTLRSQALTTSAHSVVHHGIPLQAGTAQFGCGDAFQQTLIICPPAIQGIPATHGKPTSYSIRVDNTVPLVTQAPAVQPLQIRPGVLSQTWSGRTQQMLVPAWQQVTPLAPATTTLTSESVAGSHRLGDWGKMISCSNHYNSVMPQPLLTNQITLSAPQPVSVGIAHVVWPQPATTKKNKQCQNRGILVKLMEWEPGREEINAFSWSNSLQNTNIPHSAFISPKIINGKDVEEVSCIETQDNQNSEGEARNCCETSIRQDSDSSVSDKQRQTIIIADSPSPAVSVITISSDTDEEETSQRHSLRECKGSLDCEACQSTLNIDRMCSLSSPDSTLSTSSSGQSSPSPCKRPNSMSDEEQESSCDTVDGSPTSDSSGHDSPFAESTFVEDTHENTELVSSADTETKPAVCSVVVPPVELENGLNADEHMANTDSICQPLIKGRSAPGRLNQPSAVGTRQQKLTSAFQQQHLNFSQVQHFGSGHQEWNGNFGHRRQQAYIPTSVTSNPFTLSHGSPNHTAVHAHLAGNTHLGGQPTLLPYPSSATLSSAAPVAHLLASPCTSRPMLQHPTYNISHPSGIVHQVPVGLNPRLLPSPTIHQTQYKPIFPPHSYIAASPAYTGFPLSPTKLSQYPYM

SMILES	residual activity [1] [%]	residual activity [2] [%]	residual activity [3] [%]	residual activity [4] [%]	residual activity [5] [%]	residual activity [6] [%]	residual activity [7] [%]	residual activity [8] [%]	residual activity [9] [%]	residual activity [10] [%]	residual activity [11] [%]	residual activity [12] [%]	residual activity [13] [%]	residual activity [14] [%]	residual activity [15]	residual activity [16] [%]	residual activity [17] [%]	residual activity [18] [%]	residual activity [19] [%]	residual activity [20] [%]
CC(C)n1cnc2/c(=N/c3cccc(Cl)c3)nc(NCCO)[nH]c21	83	80	58	41	13	57	13	103	105	102	87	75	69	35	110% (inactive)	103	77	57	96	93
O=C1c2ccccc2-[n+]2ccc3c([nH]c4ccccc43)c21	87	73	107	80	57	89	83	59	67	102	72	80	93	99	100% (inactive)	105	83	71	101	100
Oc1ccc(Nc2nc(-c3ccc(Cl)cc3)cs2)cc1	85	88	84	89	69	97	86	120	101	87	78	79	100	114	109% (inactive)	103	94	100	106	93
COc1cccc(-c2cc(=O)c3ccccc3o2)c1N	98	118	81	88	87	106	105	91	127	105	101	94	92	97	114% (inactive)	108	85	95	110	97
Cc1ccc(S(=O)(=O)/C=C/C#N)cc1	98	94	102	87	82	98	97	75	107	96	80	90	97	77	109% (inactive)	100	98	84	108	102
COc1cc2ncnc(Nc3ccc(O)c(Br)c3)c2cc1OC	92	65	24	32	4	29	7	71	73	95	94	69	83	81	88% (inactive)	106	47	16	93	79
CO[C@H]1C[C@@H]2CC[C@@H](C)[C@@](O)(O2)C(=O)C(=O)N2CCCC[C@H]2C(=O)O[C@H]([C@H](C)C[C@@H]2CC[C@@H](O)[C@H](OC)C2)CC(=O)[C@H](C)/C=C(\C)[C@@H](O)[C@@H](OC)C(=O)[C@H](C)C[C@H](C)/C=C/C=C/C=C/1C	110	86	106	73	81	99	87	123	112	112	93	76	94	113	89% (inactive)	77	93	97	102	107
O=C1NC(=O)c2cc(Nc3ccc(F)cc3)c(Nc3ccc(F)cc3)cc21	99	103	41	63	21	87	49	102	108	101	91	80	87	62	91% (inactive)	106	94	72	101	89
NC(=O)c1ccc2[nH]c(-c3ccc(Oc4ccc(Cl)cc4)cc3)nc2c1	98	89	96	72	60	96	89	140	98	100	86	80	85	105	107% (inactive)	96	109	79	99	84
CCN(CC)CCCCN1c2ccccc2Oc2ccc(Cl)cc21	99	81	36	101	103	109	112	136	90	112	118	98	123	90	94% (inactive)	89	92	95	97	109
Cc1ccc(NC2=CC(=O)c3sc(C)nc3C2=O)cc1	97	105	116	85	74	103	99	75	116	102	83	86	88	87	106% (inactive)	103	76	73	105	85
CCOc1cc2ncnc(Nc3cccc(Br)c3)c2cc1OCC	92	97	66	34	6	17	4	89	106	69	82	88	116	106	87% (inactive)	95	101	54	104	113
O=Nc1c(-c2c(O)[nH]c3ccccc23)[nH]c2ccccc12	19	26	19	15	5	8	1	37	26	98	91	83	81	55	96% (inactive)	105	113	65	109	98
